Screens as filed in PubChem.
ELG1 repair inh: inhibitors of ELG1-dependent DNA repair in HEK293T cells | HEK293T ELG1-luciferase reporter, luminescence, 16 h; DNA damage induced by 5-fluorouridine | actives 2.3% (n = 330,000) | Potency, µM (highest dose often 46.1 µM), most hits filed as inhibitors | AID 504467; also: nearly all actives have a fitted effect of over 55% in size
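5-Fluorouridine DNA damage + compound/DMSO, 2,000 cells/well, 16 h, 37 °C/5% CO2. ONE-Glo, 30 min RT, luminescence. Readout = decrease in reporter signal.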
ELG1 genotoxic: inducers of genotoxicity in HEK293T ELG1-luciferase cells; actives 1.3% (n = 330,000); AID 504466; Potency, µM (doses to about 46 µM), hits mostly activators; HEK293T ELG1-luciferase reporter, luminescence, 16 h; also: nearly all actives have a fitted effect of over 60% in size
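Step 1: seed 2,000 HEK293T ELG1-luciferase cells per well. Step 2: add compound or DMSO, incubate 16 hr at 37 °C. Step 3: ONE-Glo, 30 min at room temperature, read luminescence.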
SMN2 splice enh: increases expression of the SMN2 splice variant. HEK293 SMN2-luciferase splicing reporter, luminescence, 30-36 h. Potency, µM (series often up to 46.1 µM), most hits filed as activators. actives 2.8% (n = 210,000). AID 1458; also: nearly all actives have a fitted effect of over 55% in size
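qHTS luciferase splicing reporter: luminescence rises when SMN2 exon 7 is included in transfected HEK293 cells. Compound exposure lasted 30-36 h at 37C, with 4.5 mM final sodium butyrate as control, followed by a ONE-Glo read.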
NPC1 promoter act: NPC1 promoter activation; Huh7 NPC1 promoter luciferase reporter, 24 h; Potency, µM (series often up to 9.22 µM), most hits filed as activators; actives 2.4% (n = 320,000); AID 485313; also: nearly all actives have a fitted effect of over 60% in size
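In 1536-well qHTS, Huh7 cells harboring an NPC1 promoter–luciferase construct received compound for 24 h; activation was quantified by luminescence following luciferase reagent addition.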
Rab9 promoter act: Rab9 promoter activation. AID 485297. actives 2.8% (n = 320,000). Potency, µM (series often up to 9.22 µM), actives largely listed as activators. Huh7 Rab9 promoter-luciferase reporter, luminescence, 24 h; also: nearly all actives have a fitted effect of over 60% in size
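Rab9 promoter-driven luciferase in stably transfected Huh7 cells; 1500 cells/well rested 2 h, exposed to compound in DMSO for 24 h at 37 °C, 5% CO2. Luminescence read 10 min after adding luciferase reagent at ambient temperature.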
FLuc modulator: counter-screen for miR-21 project: firefly luciferase inhibitors or activators; actives 6.9% (n = 360,000); purified FLuc, Km substrates, luminescence inhibition; P08659; Potency, µM (top dose mostly 57.5 µM), most hits filed as inhibitors; also: nearly all actives have a fitted effect of over 55% in size
Target sequence (P08659 whole entry, looked up): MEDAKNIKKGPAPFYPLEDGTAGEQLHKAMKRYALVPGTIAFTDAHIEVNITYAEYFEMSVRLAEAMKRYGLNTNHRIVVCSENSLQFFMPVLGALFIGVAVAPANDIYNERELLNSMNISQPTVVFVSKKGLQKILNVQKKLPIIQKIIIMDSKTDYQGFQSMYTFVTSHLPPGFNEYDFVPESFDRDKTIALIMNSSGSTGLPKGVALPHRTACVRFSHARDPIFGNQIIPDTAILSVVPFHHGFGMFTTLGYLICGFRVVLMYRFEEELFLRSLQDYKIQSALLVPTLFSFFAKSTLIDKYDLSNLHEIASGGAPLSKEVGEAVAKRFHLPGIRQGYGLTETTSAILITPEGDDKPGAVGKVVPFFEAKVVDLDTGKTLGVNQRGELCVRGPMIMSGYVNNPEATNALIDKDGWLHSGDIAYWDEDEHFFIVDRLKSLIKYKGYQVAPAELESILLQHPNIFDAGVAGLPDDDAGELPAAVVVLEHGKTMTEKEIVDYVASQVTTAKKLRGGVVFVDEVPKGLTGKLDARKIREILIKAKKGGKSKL
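Purified P. pyralis luciferase (10nM final) with 10uM D-luciferin and 10uM ATP (Km levels) in 50mM Tris acetate pH 7.5, 10mM Mg acetate, 0.01% Tween-20, 0.05% BSA; qHTS 6-point titration, ~60 µM downward; luminescence read.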
Numbers stand for hits; – = inactive; ? = inconclusive; · = not tested or not shown; [ ] = dose if it differs, or a comment. An excerpt weighted towards active compounds, which were near 9.2% of everything screened. Calls follow the shape of the dose curve; as a rule, active = well fitted curve in the direction sought with a large enough effect; inconclusive = small, poorly fitted or top-dose-only effect, or another doubt; inactive = no such curve, though single readings can be large; an effect the other way counts as inactive or inconclusive.

SMILES | ELG1 repair inh | ELG1 genotoxic | SMN2 splice enh | NPC1 promoter act | Rab9 promoter act | FLuc modulator
O=C(Nc1cccc2cccnc12)c1cccnc1 | – | – | – | – | – | –
CCOC(=O)c1ccccc1NC(=O)CN(c1ccccc1C)S(C)(=O)=O | – | – | – | – | – | –
CCN(C(=O)c1cn(-c2ccc(OC)cc2)c(=O)c2ccccc12)c1cccc(Cl)c1 | · | · | · | · | · | –
COc1ccc(-c2nnn(CC(=O)OC3CCCCC3)n2)cc1OC | – | – | · | – | – | –
Nn1c(SCc2ccccc2F)nnc1-c1ccccn1 | ? | 18µM | · | 4µM | 1.4µM | 15µM
N/C(=N\O)C1COc2ccccc2O1 (stereo unspecified) | – | – | – | – | – | –
Cc1cc(C)c2c(N)c(-c3nc4ccccc4[nH]3)sc2n1 | ? | ? | 13µM | ? | 2.8µM | ?
c1ccc(-c2noc(-c3ccc4ccccc4c3)n2)nc1 | ? | ? | 0.5µM | – | – | 0.067µM
Cc1nnc(SCC(=O)Nc2cccc(S(=O)(=O)N3CCCCC3)c2)s1 | – | – | · | – | – | ·
Cc1ccc(/C=N/Nc2cn[nH]c(=O)n2)o1 | – | – | – | – | – | –
Cc1nn2c(COc3ccc(NC(=O)c4ccccc4Cl)cc3)nnc2c2ccccc12 | ? | – | – | – | – | 6µM
CN(C)c1ccc(/C=N/NC(=O)c2cc(-c3ccc4c(c3)OCO4)n[nH]2)cc1 | – | – | · | ? | – | 12µM
COc1ccc(OC)c(NC(=O)c2nc(-c3ccccc3)oc2C)c1 | – | – | – | – | – | –
CCOC(=O)N/N=C/c1ccc(Oc2ccccc2)cc1 | ? | – | ? | ? | ? | 19µM
COc1ccccc1CNC(=O)C(C)n1ccc2cc(S(=O)(=O)N3CCCC3)ccc21 (stereo unspecified) | · | · | · | · | · | –
COc1ccc(C(=O)Nc2cc3c(cc2Cl)OCCCO3)cc1 | ? | ? | ? | 2µM | 3.5µM | 9.5µM
CCOC(=O)c1ccc(-n2cc(C(=O)c3cccnc3)nn2)cc1 | – | – | · | – | – | ?
COc1cc(/C=N/NC(=O)C23CC4CC(CC(C4)C2)C3)cc(Br)c1O | – | – | – | – | – | 13.5µM
Cc1cccc(C(=O)NCC(=O)N2CCOCC2)c1 | – | – | · | – | – | –
COC(=O)C1CCCCN1C(=O)CCc1nnc(CCc2c[nH]c3ccccc23)o1 (stereo unspecified) | – | – | · | – | – | –
COc1ccc(-c2nc3c(c4c2C[C@H](c2ccccc2)OC4)CN(S(=O)(=O)c2ccc(C)cc2)CC3)c(C)c1 | · | · | –[9.22 µM] | · | · | ·
COc1cccc(-c2nnc(NC(=O)c3cccc(F)c3)o2)c1 | – | ? | · | – | – | 17µM
CCn1c(/C=N/c2nc3ccccc3n2C)nc2ccccc21 | – | – | – | – | – | –
CCCCc1nc2cc(C(=O)N3CCCC3)ccc2o1 | ? | ? | · | ? | 2.8µM | ?
COc1ccc(-c2cc(C(=O)OCC(=O)NC(C)(C)C)c3ccccc3n2)cc1 | – | – | – | – | – | 12µM
SMILES | ELG1 repair inh | ELG1 genotoxic | SMN2 splice enh | NPC1 promoter act | Rab9 promoter act | FLuc modulator
COc1ccc(CN(CC2CCCO2)C(=O)CN2C(=O)C(C)Oc3ccc(C)cc32)cc1OC (stereo unspecified) | 8.2µM | – | – | – | – | –
O=C(c1cc2c(=O)n3ccccc3nc2s1)N1CCOCC1 | ? | 4.1µM | 11µM | 2.8µM | 3.2µM | 19µM
Cn1c(/C(C#N)=C/c2ccncc2)nc2ccccc21 | – | – | – | – | – | –
COC(=O)c1cc(S(=O)(=O)N2CCCCC2)c[nH]1 | – | –[9.26 µM] | · | – | – | –
NNc1nnc2c3cc(F)ccc3n(CCc3ccccc3)c2n1 | 12µM | – | · | – | – | –
CCOc1ccc(C2NC(=O)c3c(COC)cc(C)nc3N2Cc2ccccc2)cc1OC (stereo unspecified) | · | · | – | · | · | –
Cc1csc(SCC(=O)Nc2sccc2C(N)=O)n1 | ? | ? | 12.6µM | ? | ? | ?
Cc1ccc(Nc2nc(-c3ccncc3)cs2)cc1 | ? | ? | · | 2.24µM | 1.26µM | 0.953µM
COc1ccccc1OCc1csc(N)n1 | – | – | – | – | – | –
O=C(Nc1ccc2nsnc2c1)N1CCCCCC1 | ? | ? | – | – | ? | 17µM
CCc1cc(=O)oc2cc(C)cc(OCC(=O)NC(Cc3ccc(Cl)cc3)C(=O)O)c12 (stereo unspecified) | – | – | · | – | – | –
Nc1nc(-c2ccc3ccccc3c2)cs1 | ? | 4.6µM | 11µM | 3.2µM | 0.79µM | 3.8µM
CC(=O)NC1C(c2nc3ccccc3s2)=C(c2ccccc2)C(=O)N1c1ccc(C)cc1 (stereo unspecified) | ? | – | – | – | – | –
Cc1ccc(NC(=O)c2ccccc2)cc1C | ? | – | · | – | – | 15µM
COc1cc(S(=O)(=O)N2CCOCC2)cc(C(=O)OCC(=O)NCc2ccco2)c1OC | – | – | · | – | – | –
O=C(c1ccc2n[nH]nc2c1)N1CCN(c2ccc(C(F)(F)F)cn2)CC1 | – | – | · | – | – | –
O=C(Nc1ccc(C(=O)OC[C@@H]2CCCN3CCCC[C@H]23)cc1)c1cccc(Br)c1 | – | – | – | – | – | –
O=C(Nc1cccc(-c2csc(-c3ccccc3)n2)c1)c1cccs1 | – | – | – | – | – | 10.7µM
COc1ccc(OCC(=O)c2c[nH]c3ccccc23)cc1 | ? | – | – | ? | ? | 3.8µM
O=[N+]([O-])c1ccc(-c2csc(N3CCCCCC3)n2)cc1 | ? | – | · | ? | ? | 12µM
C[C@H](CO)N1C[C@H](C)[C@@H](CN(C)Cc2ccccc2)Oc2ccc(NC(=O)CCCCCC(=O)Nc3ccccc3N)cc2C1=O | ? | – | · | · | · | ·
CCc1c(C)nc2[nH]nc(-c3ccccc3C)n2c1=O | – | – | – | – | – | ?
COC(=O)c1ccc(NC(=O)c2cc(S(=O)(=O)N3CCOCC3)cn2C)cc1 | · | · | · | · | · | –
COc1cc(Br)c(CCNC(=O)c2ccco2)cc1OC | – | – | – | – | – | –
O=C(COc1ccc(Cl)cc1Cl)NCc1ccco1 | ? | ? | – | – | ? | 23.9µM
COc1cc(-c2cc(=O)c3c(O)cc(O)cc3o2)ccc1O | ? | ? | · | – | – | 15µM
CCOC(=O)C1=C(O)/C(=C\c2cc(C)n(-c3ccc(F)cc3)c2C)N=C1C | – | – | – | – | – | ?
CCn1c(=O)n(CC)c2cc(S(=O)(=O)Nc3ccccc3C)c(C)cc21 | ? | ? | 7.94µM | – | – | –
Cc1ccc(-n2c(=O)c3c4c(sc3n(CC(=O)C(C)(C)C)c2=O)CCCCC4)cc1C | · | · | – | · | · | –
